The supplement of paper PMC3334620
Whole data set: some 33,000 sequences, median “E-score (-0.5 to 0.5)” near -0.054, cut for the highest 2% near 0.35. This is one part of a sample in which the highest values are shown more often than they occur.

target: T1, Stb5 (UniProt P38699); assay: PBM E-score (8-mer binding enrichment) (E-score (-0.5 to 0.5)); higher = stronger / more preferred TF binding; settings: protein concentration: 200 nM; construct: GST-full length
T1 sequence: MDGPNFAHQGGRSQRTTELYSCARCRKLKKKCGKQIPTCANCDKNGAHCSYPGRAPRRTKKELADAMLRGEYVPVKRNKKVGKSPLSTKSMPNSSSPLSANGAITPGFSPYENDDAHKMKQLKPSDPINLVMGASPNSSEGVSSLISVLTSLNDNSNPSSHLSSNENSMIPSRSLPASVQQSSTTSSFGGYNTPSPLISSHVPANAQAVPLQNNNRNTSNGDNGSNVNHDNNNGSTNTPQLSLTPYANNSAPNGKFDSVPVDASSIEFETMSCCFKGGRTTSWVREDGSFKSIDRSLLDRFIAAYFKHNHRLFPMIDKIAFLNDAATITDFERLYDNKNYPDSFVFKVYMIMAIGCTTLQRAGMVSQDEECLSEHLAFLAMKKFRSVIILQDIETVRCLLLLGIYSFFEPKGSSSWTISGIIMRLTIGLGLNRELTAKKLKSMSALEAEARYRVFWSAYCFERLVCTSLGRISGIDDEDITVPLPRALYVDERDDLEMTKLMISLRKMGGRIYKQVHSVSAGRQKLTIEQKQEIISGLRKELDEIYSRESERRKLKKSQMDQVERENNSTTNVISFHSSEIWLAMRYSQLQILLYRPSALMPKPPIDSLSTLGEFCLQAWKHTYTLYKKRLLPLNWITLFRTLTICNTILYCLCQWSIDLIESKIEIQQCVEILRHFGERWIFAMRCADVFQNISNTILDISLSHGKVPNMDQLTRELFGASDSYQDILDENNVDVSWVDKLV
Experimental: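 Universal 'all 10-mer' protein binding microarrays (Agilent AMADID 015681) probed with GST-tagged S. cerevisiae TFs (full-length or DBD) made by in vitro transcription/translation (PURExpress), about 100-200 nM. Bound TF was detected with fluorescent anti-GST. Each ungapped 8-mer (which stands for itself and its reverse complement) is scored by the PBM enrichment score (E-score), a modified Wilcoxon-Mann-Whitney statistic from -0.5 to +0.5, computed with the Universal PBM Analysis Suite. Scale: above 0.35 generally sequence-specific binding.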

| Sequence | PBM E-score |
| --- | --- |
| CACAAAAG | 0.0345 |
| TCTAGTCA | -0.11 |
| GGCACCGA | 0.351 |
| CGGTGTGA | 0.441 |
| AAGACCGA | 0.414 |
| CAACACTG | -0.305 |
| AACGGCGT | 0.348 |
| CTCCCTAC | -0.0607 |
| CCCCCAGG | -0.281 |
| AAATACCC | 0.279 |
| GGTTTGGA | 0.0254 |
| CGTGTTAA | -0.191 |
| CTAGCGTC | 0.0861 |
| CCATTGCG | 0.116 |
| GGTGCTAA | 0.358 |
| AGGAGCAT | -0.255 |
| AGCGGCGA | 0.317 |
| ACCAGATC | -0.153 |
| AACCGTTA | -0.101 |
| CGTCTAAA | -0.027 |
| ATTGTCCG | 0.372 |
| CCTTTTGA | -0.106 |

| Sequence | PBM E-score |
| --- | --- |
| CACCGTCA | 0.333 |
| ACCGCTAT | 0.33 |
| TTCTCCAA | -0.0481 |
| AGGTCCAG | -0.156 |
| CCCTTGGC | -0.224 |
| TACCGGTA | 0.36 |
| ACTGCCGC | 0.311 |
| CTCCTGTC | -0.26 |
| CACGGACC | 0.241 |
| AGGACGTA | -0.182 |
| CCCGCCGC | 0.347 |
| GTTACCGA | 0.197 |
| ACACGGCC | 0.116 |
| AAGCGCCG | 0.396 |
| GAACCCGC | 0.199 |
| AGCGGCGC | 0.363 |
| GGCAGTAA | 0.256 |
| AGTATTAC | 0.0335 |
| AGAGTGAT | -0.258 |
| AATCTCCT | -0.0106 |
| CGGCTTAA | 0.351 |
| CAAGCGGG | 0.273 |

| Sequence | PBM E-score |
| --- | --- |
| CACCGATC | 0.359 |
| GGCTCCGA | 0.0871 |
| GGCCGGCC | 0.15 |
| AAACCGAG | -0.0377 |
| AGCGGCAA | 0.2 |
| GATGAGAC | -0.136 |
| AGTGGCGG | 0.292 |
| CGGTTTAA | 0.155 |
| ATACTCCC | 0.339 |
| TAGAAAAA | -0.116 |
| CGCATCTC | -0.00684 |
| CGACGGAC | 0.368 |
| AGTATTAA | -0.0112 |
| AGTCCGTA | 0.284 |
| GCTGACCA | -0.169 |
| AAGCCCGC | 0.443 |
| AGCACCTC | -0.163 |
| AGGCTCTA | -0.0942 |
| AGAATGAT | -0.254 |
| ACGCCGGA | 0.343 |
| CACTCCGG | 0.219 |
| AGACGGTC | 0.142 |

| Sequence | PBM E-score |
| --- | --- |
| GAACAGCC | -0.134 |
| CCACCGCC | 0.282 |
| ACTCTGTG | -0.0679 |
| CTCCGAGA | 0.187 |
| GTCGTTAA | -0.0792 |
| AGTCCGGG | 0.274 |
| CGGGCTTC | 0.293 |
| CGCACCGC | 0.352 |
| AGCGGTGC | 0.396 |
| GCTCCGGA | 0.368 |
| GACAGTTA | -0.0979 |
| ATCCGCCC | 0.218 |
| AGACCGCC | 0.364 |
| ATTCCCGC | 0.4 |
| ATACTATG | -0.0158 |
| CATTGAGC | -0.032 |
| ACTCCCCA | -0.225 |
| GAGACCGA | 0.257 |
| AACCCCCT | -0.247 |
| AGTGATAA | -0.0882 |
| CGGGTTAC | 0.0485 |
| AACCGTGT | -0.115 |
